Results on 38 compounds are retold here after PubChem BioAssay (NCI).

About 79,000 compounds went through this panel and 15% of them were active in at least one assay; those are over-represented in the sample as a whole. Unmarked numbers belong to inactive results. The source made the active and inactive calls. Rule as the data show it: active = growth inhibition above about 70%; inactive = the rest.

The nature of assay [1]: NCI Yeast Anticancer Drug Screen. Data for the rad50 strain (AID 155).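 Also: 0% = growth of vehicle-only cultures of the same strain.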 The following applies: S. cerevisiae rad50 strain growth inhibition; at 50.0 µM; hits give high values. The method, boiled down: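 Cells are treated with compound, grown, and their growth is then scored against vehicle-only cultures of the same repair-deficient yeast strain.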
Assay [2] can be described thus: NCI Yeast Anticancer Drug Screen. Data for the mec2-1 strain (AID 157). The following applies: S. cerevisiae mec2-1 strain, at 50.0 µM, hits give high values. The method, boiled down: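 Compounds were applied to mec2-1 yeast cells. Their growth was then compared with that of vehicle-treated cultures to give growth inhibition.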
Assay [3] in a line: NCI Yeast Anticancer Drug Screen. Data for the sgs1 mgt1 strain (AID 161).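 Also: 0% = growth of cultures given vehicle only.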 Particulars: S. cerevisiae sgs1 mgt1 strain, at 50.0 µM, hits give high values. The method, boiled down: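 This yeast growth screen uses a strain with defined DNA-repair lesions; compound-treated growth is compared with vehicle-treated growth.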
Assay [4] can be described thus: NCI Yeast Anticancer Drug Screen. Data for the cln2 rad14 strain (AID 165).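 Also: 0% = growth equal to vehicle treated cultures.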 The following applies: S. cerevisiae cln2 rad14 strain, at 50.0 µM, hits give high values. The method, boiled down: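 Strain: cln2 rad14 yeast, altered in cell cycle control and DNA damage repair. Read-out: growth inhibition vs vehicle.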
A short description of assay [5]: NCI Yeast Anticancer Drug Screen. Data for the bub3 strain (AID 167). The following applies: S. cerevisiae bub3 mutant strain, at 50.0 µM, hits give high values. The method, boiled down: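 Part of a panel of yeast mutants defective in DNA damage repair or cell cycle regulation. Each strain is grown with compound, and inhibition is calculated relative to solvent-treated cultures.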

A short description of assay [6]: NCI Yeast Anticancer Drug Screen. Data for the mlh1 rad18 strain (AID 175). Particulars: S. cerevisiae mlh1 rad18 strain growth inhibition; at 50.0 µM; hits give high values. The method, boiled down: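 A repair-deficient yeast strain is exposed to test compound, and growth is scored relative to vehicle-treated controls.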

With `CC(C)CCCCCCCCCCCCC(=O)NCC(=O)NC1C(C)OC(Nc2ncnc3c2ncn3C)C(O)C1O` (stereo not drawn), the growth inhibition in assay [1] is 10%; in assay [2], -14.5%; in assay [3] it was 9.3%; in assay [4], 15.6%; in assay [5], 4.05%; in assay [6] it was 11.4%.

As to `Cc1ccccc1OCC(O)COC(=O)CCS(=O)(=O)O` (stereo not drawn), the growth inhibition was -25.1% in assay [1]; -7% in assay [2]; -7.85% in assay [3]; 8.1% in assay [4]; 37.2% in assay [5]; -6.3% in assay [6].

In the case of `Nc1ccc(C(=O)O)c([N+](=O)[O-])c1`, the growth inhibition was 0.7% in assay [1]; -2.45% in assay [2]; -0.5% in assay [3]; -30.9% in assay [4]; -11.7% in assay [5]; -2.1% in assay [6].

In the case of `Cc1c[n+]([O-])cc(C)c1N=Nc1ccc(N(C)C)cc1`, the growth inhibition in assay [1] was 2.55%; in assay [2], -7.7%; in assay [3], -7.95%; in assay [4], 11.1%; in assay [5], 11.9%; in assay [6] it was 18.2%.

`CC1=CC(C)(C)NC(=S)N1c1cccc2c(S(=O)(=O)O)cccc12`: the growth inhibition in assay [1] was 5.05%; in assay [2], -20.8%; in assay [3], -11.2%; in assay [4], -32.3%; in assay [5] it was 4.55%; in assay [6] it was 6.3%.

As for `O=C(O)C[C@H]1CCCCC12CCOC2=O` (stereo partly drawn), the growth inhibition in assay [1] is 10.8%; in assay [2], 6.7%; in assay [3] it was -0.7%; in assay [4], -18.6%; in assay [5], 22%; in assay [6], 9.85%.

With `Cc1ccc(/C=N/NC2=NCCN2)s1`, the growth inhibition in assay [1] was -0.4%; in assay [2] it was 8%; in assay [3] it was 4.35%; in assay [4], 8.15%; in assay [5], -5.05%; in assay [6] it was 9.75%.

Regarding `Cn1c(CC(O)(C(F)(F)Cl)C(F)(F)Cl)cc(=O)n1-c1ccccc1`, the growth inhibition in assay [1] was 41.6%; in assay [2] it was 1.3%; in assay [3], 8.7%; in assay [4] it was 6.25%; in assay [5], 7%; in assay [6], 7.2%.

In the case of `c1ccc2[nH]c(-c3nc4ccccc4s3)cc2c1`, the growth inhibition was -3.75% in assay [1]; -4.45% in assay [2]; 0.05% in assay [3]; -60.1% in assay [4]; -12% in assay [5]; 1.25% in assay [6].

As to `Cc1nnc2cc1CCCCCCCCC2`, the growth inhibition in assay [1] was 11.8%; in assay [2], 6.25%; in assay [3], 4.8%; in assay [4] it was 5.2%; in assay [5], -10.8%; in assay [6], 4.9%.

For the compound `CC(O)C(O)C(O)C(O)C(/C=N/Nc1ccccc1)=N/Nc1ccccc1` (stereo not drawn), the growth inhibition was 3.75% in assay [1]; -14% in assay [2]; 8.1% in assay [3]; -9.95% in assay [4]; 0.25% in assay [5]; 22.8% in assay [6].

Take `Nc1nnc2nc(C(C(=O)/C=C\c3cccc(O)c3)c3nc4nnc(N)n4[nH]c3=O)c(=O)[nH]n12`: the growth inhibition is 30.4% in assay [1]; 15.1% in assay [2]; 19.6% in assay [3]; 1.65% in assay [4]; -5.35% in assay [5]; 19.7% in assay [6].

`C=CCOC(=O)Oc1ccc(Cl)cc1`: the growth inhibition is 27.6% in assay [1]; -13.9% in assay [2]; 23.1% in assay [3]; -0.85% in assay [4]; -2.7% in assay [5]; 28.6% in assay [6].

`CNC(=S)NC(=S)N(C)C`: the growth inhibition in assay [1] is -1.15%; in assay [2], -29.9%; in assay [3] it was 35.2%; in assay [4], -25.8%; in assay [5], -35.2%; in assay [6], 35.9%.

`O=C1OC(c2cccc(Cl)c2)=N/C1=C\c1ccccc1`: the growth inhibition was 13.9% in assay [1]; 2.85% in assay [2]; 13.5% in assay [3]; 14.8% in assay [4]; 10.9% in assay [5]; -5.05% in assay [6].

For `CCCCC1(C(=O)NC(=Nc2ccccc2)Nc2ccccc2)CCOC1=O` (stereo not drawn), the growth inhibition is 4.3% in assay [1]; 8.15% in assay [2]; -2.55% in assay [3]; -11.9% in assay [4]; -2.95% in assay [5]; 4.9% in assay [6].

In the case of `COC(=O)c1cc(NC(=O)Nc2ccc(F)c([N+](=O)[O-])c2)cc(C(=O)OC)c1`, the growth inhibition in assay [1] was 8.9%; in assay [2] it was 4.85%; in assay [3], -4.6%; in assay [4], 7.3%; in assay [5], -1.3%; in assay [6], 26.8%.

Regarding `CC(C)C1CCC2(C)C(CCC3C4(C)CCCC32OC4=O)C1` (stereo not drawn), the growth inhibition in assay [1] was -17.7%; in assay [2] it was -13.6%; in assay [3], -4.8%; in assay [4] it was -27.2%; in assay [5], -0.15%; in assay [6], 23.7%.

With `C/C(N)=N/C(=O)OCCOC(=O)/N=C(\C)N`, the growth inhibition is -2.25% in assay [1]; 8.3% in assay [2]; -9.35% in assay [3]; -5.3% in assay [4]; 15% in assay [5]; 1.9% in assay [6].

Turning to `C/C(=N\N)C1C(=O)c2ccccc2C1=O`, the growth inhibition in assay [1] was 6.1%; in assay [2], 5.05%; in assay [3], 13.7%; in assay [4] it was 20.8%; in assay [5], 8.8%; in assay [6] it was 11.3%.

As for `CCCCC(C(=O)O)C1CCCCC1` (stereo not drawn), the growth inhibition in assay [1] is -12.3%; in assay [2], 17.4%; in assay [3], 23.4%; in assay [4], -11.9%; in assay [5], -12.2%; in assay [6], -1%.

Take `Cc1c([N+](=O)[O-])cc2c(c1[N+](=O)[O-])C(=O)c1ccccc1-2`: the growth inhibition was -2.1% in assay [1]; 4.35% in assay [2]; 8.5% in assay [3]; -14.9% in assay [4]; -6.05% in assay [5]; 7.9% in assay [6].

Consider `O=C1OC[C@H]2[C@@H]1[C@H]1O[C@@H]2C2=C(CCC2)C1=O`, for which the growth inhibition was -27.4% in assay [1]; -38.8% in assay [2]; -43.5% in assay [3]; -19.7% in assay [4]; -30.9% in assay [5]; -51.3% in assay [6].

For `Nc1nc2nc(C(=O)O)c(=S)[nH]c2c(=O)[nH]1`, the growth inhibition in assay [1] is 11.1%; in assay [2], 3.8%; in assay [3], 1.9%; in assay [4], -10.9%; in assay [5], 7.6%; in assay [6], -8.25%.

With `COc1cccc(/S(C)=N/S(=O)(=O)c2ccc(C)cc2)c1` (stereo not drawn), the growth inhibition in assay [1] is -11.2%; in assay [2], -7.15%; in assay [3], 2.8%; in assay [4] it was -6.65%; in assay [5], -8.65%; in assay [6], 8.5%.

Turning to `O=[N+]([O-])c1cccc(SNSc2cccc([N+](=O)[O-])c2)c1`, the growth inhibition in assay [1] is 29%; in assay [2], 12.8%; in assay [3], 8.4%; in assay [4], -35.5%; in assay [5], 9.8%; in assay [6], 23.8%.

Regarding `N#Cc1c(-c2ccccc2)cc(-c2ccccc2)[nH]c1=O`, the growth inhibition in assay [1] was 18.6%; in assay [2], 7.4%; in assay [3], 16.4%; in assay [4], 11.7%; in assay [5], 3.5%; in assay [6] it was 22.9%.

`CCC(C)C(=O)/C=C/c1ccccc1` (stereo not drawn): the growth inhibition was 14.2% in assay [1]; -6.15% in assay [2]; -2.85% in assay [3]; -25.3% in assay [4]; 21.3% in assay [5]; -12.1% in assay [6].

Take `Cc1cc(NC(=O)COCC(=O)O)no1`: the growth inhibition in assay [1] was -7.15%; in assay [2], -24.9%; in assay [3] it was 5.65%; in assay [4] it was 9.45%; in assay [5] it was 0.6%; in assay [6] it was -9.15%.

Take `Nc1nnc(/C=C/c2ccc(Cl)cc2)o1`: the growth inhibition in assay [1] was -26.5%; in assay [2] it was -8.15%; in assay [3], -14.9%; in assay [4], 2.9%; in assay [5], -18.6%; in assay [6], -11.3%.

With `O=C(O)C(CCC1CCC=CCC1)C(=O)O`, the growth inhibition in assay [1] was -13.8%; in assay [2], -6.7%; in assay [3] it was -9.25%; in assay [4] it was -2.45%; in assay [5] it was 5.6%; in assay [6] it was -7.05%.

Regarding `CCc1ccccc1NC(=O)COc1ccc(Cl)cc1`, the growth inhibition in assay [1] was 5.7%; in assay [2], 29.2%; in assay [3], 18.8%; in assay [4], 0.45%; in assay [5] it was 34.2%; in assay [6], 1.1%.

Turning to `OCc1ccc2ccccc2n1`, the growth inhibition is 24% in assay [1]; -1.2% in assay [2]; 21.6% in assay [3]; -1.55% in assay [4]; 12.7% in assay [5]; 31.1% in assay [6].

On to `CC(C)(C)NC(=O)NCc1cccc(Cl)c1`, for which the growth inhibition in assay [1] is 0.25%; in assay [2], -19.6%; in assay [3] it was -4.15%; in assay [4], -36.1%; in assay [5] it was -3%; in assay [6], -3.25%.

On to `Cc1nc(N(CCO)CCO)c2sc(=S)n(-c3ccccc3)c2n1`, for which the growth inhibition is -35.5% in assay [1]; -16.4% in assay [2]; -43.9% in assay [3]; -13.7% in assay [4]; -14.2% in assay [5]; -45.8% in assay [6].

As to `CC(C)(C)c1ccc(OC(=O)NCCCCCCNC(=O)Oc2ccc(C(C)(C)C)cc2)cc1`, the growth inhibition in assay [1] is -5.65%; in assay [2] it was 23.9%; in assay [3], 4.8%; in assay [4], 92.3% (active); in assay [5], -2.85%; in assay [6], -8.5%.

Take `COc1ccc(N2C(=O)C3c4[nH]c5cccc(C)c5c4C4CCC(C(C)(C)C)CC4C3C2=O)cc1` (stereo not drawn): the growth inhibition in assay [1] was 8.75%; in assay [2] it was -21.1%; in assay [3], -5.75%; in assay [4], -10.6%; in assay [5] it was 2.8%; in assay [6], 6%.

Turning to `NC(=S)N/N=C/c1ncccc1N`, the growth inhibition in assay [1] was 14.8%; in assay [2], 50.6%; in assay [3], 39.2%; in assay [4], 35%; in assay [5] it was 34.9%; in assay [6], -21.7%.
